Structures can show the parent of a compound that is named as a salt. ± gives the uncertainty stated by the source.
test system: U87; assay: cell viability relative to vehicle control; higher = less growth inhibition (less active); settings: 10 µM; 72 h
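Note: viable cell number estimated from Alamar Blue fluorescence read at 560/90, part of a single-dose primary screen of an FDA-approved drug library.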

`COc1cccc(C2(O)CCCCC2CN(C)C)c1` (centres undefined) [Tramadol] and `COc1ccc2c(c1)[C@]13CCCC[C@@H]1[C@H](C2)N(C)CC3` [d-3-Methoxy-N-methylmorphinan hydrobromide] are within error of each other in cell viability: 102 ± 2.1% for the first, 103 ± 1.2% for the second.

Compared with `C=C(C)[C@@H]1[C@H]2OC(=O)[C@@H]1[C@]1(O)C[C@H]3O[C@]34C(=O)O[C@H]2[C@]14C.CC(C)(O)[C@@H]1[C@H]2OC(=O)[C@@H]1[C@]1(O)C[C@H]3O[C@]34C(=O)O[C@H]2[C@]14C` [Picrotin - Picrotoxinin], `CC(C)[C@]12O[C@H]1[C@@H]1O[C@]13[C@]1(O[C@H]1C[C@H]1C4=C(CC[C@@]13C)C(=O)OC4)[C@@H]2O` is lower in cell viability: 105 ± 1.3% for the first, 26.3 ± 2.5% for the second.

Compared with `C[C@]12CC[C@H](O)CC1=CC[C@@H]1[C@@H]2CC[C@@]2(C)[C@H]1CC[C@]2(C)O`, `C[C@]12CCC(=O)C=C1CC[C@@H]1[C@@H]2CC[C@@]2(C)[C@H]1CC[C@]2(C)O` [Methyltestosterone] is lower in cell viability: 127 ± 3.6% for the first, 66.4 ± 2.3% for the second.

Going from `CN1CC[C@]23CCCC[C@H]2[C@H]1Cc1ccc(O)cc13` to `CN1CC[C@]2(c3cccc(O)c3)Cc3nc4ccccc4cc3C[C@H]2C1`, the cell viability rises from 101.4 ± 0.14% to 103 ± 1.4%.

First: C[C@]12CCC(=O)C[C@@H]1CC[C@@H]1[C@@H]2CC[C@@]2(C)[C@H]1CC[C@]2(C)O [Mestanolone]
Second: C[C@]12C/C(=C/O)C(=O)C[C@@H]1CC[C@@H]1[C@@H]2CC[C@@]2(C)[C@H]1CC[C@]2(C)O [Oxymetholone]
The cell viability of the first is lower: 105.6 ± 0.93% for the first, 113 ± 2.5% for the second.

Compared with `CNC1=Nc2ccc(Cl)cc2C(c2ccccc2)=[N+]([O-])C1`, `CN1C(=O)CN=C(c2ccccc2)c2cc(Cl)ccc21` [Diazepam] is lower in cell viability: 104 ± 1.7% for the first, 98.6 ± 2.1% for the second.

Compared with `COc1ccc2[nH]cc(C3=CCNCC3)c2c1`, `COc1ccc2[nH]cc(CCN)c2c1` [5-Methoxytryptamine] is higher in cell viability: 105 ± 2.3% for the first, 109 ± 1.3% for the second.

`c1ccc(Cn2ccnc2)cc1` and `NC(=O)OCCCc1ccccc1` are within error of each other in cell viability: 105 ± 1.2% for the first, 104 ± 1.9% for the second.

First: CCCN1C[C@H](CSC)C[C@@H]2c3cccc4[nH]cc(c34)C[C@H]21 [Pergolide]
Second: CNC1CC(c2ccc(Cl)c(Cl)c2)c2ccccc21 (centres undefined) [Indatraline]
The cell viability of the first is higher: 109.4 ± 1% for the first, 99.93 ± 0.57% for the second.

Compared with `NCCc1ccccn1`, `c1cncc([C@@H]2CCCN2)c1` [Nornicotine] is higher in cell viability: 104 ± 1.4% for the first, 111 ± 3.4% for the second.

Going from `C[C@]12CC[C@H]3[C@@H](CCC4=CC(=O)CC[C@@]43C)[C@@H]1CC[C@@H]2O` [Testosterone] to `C[C@]12CC[C@H]3[C@@H](CCC4=CC(=O)CC[C@@H]43)[C@@H]1CC[C@@H]2O` [Nandrolone], the cell viability falls from 107 ± 1.6% to 101.5 ± 0.8%.

Compared with `CCN(C(C)=O)c1cccc(-c2ccnc3c(C#N)cnn23)c1` [Zaleplon], `CN1C(=O)CN=C(c2ccccc2)c2cc([N+](=O)[O-])ccc21` [Nimetazepam] is lower in cell viability: 111.7 ± 0.3% for the first, 108 ± 2.6% for the second.

First: NC(=O)C[S+]([O-])C(c1ccccc1)c1ccccc1 (centres undefined) [Modafinil]
Second: Cc1nnc2n1-c1ccc(Cl)cc1C(c1ccccc1)=NC2 [Alprazolam]
The cell viability of the first is higher: 107 ± 1.4% for the first, 89.23 ± 0.4% for the second.

`Cc1ccc(-c2nc3ccc(C)cn3c2CC(=O)N(C)C)cc1` and `CS(=O)(=O)Nc1ccc(Cc2noc(-c3ccc4[nH]cc(CCN)c4c3)n2)cc1` are the same in cell viability: 106 ± 1.9% for the first, 106 ± 1.2% for the second.

Compared with `COc1cc2c(cc1OC)[C@@]13CCN4CC5=CCO[C@H]6CC(=O)N2[C@H]1[C@H]6[C@H]5C[C@H]43` [Brucine], `CC(=O)O[C@H]1C[C@@H]2CC[C@@H]3[C@H](CC[C@@]4(C)[C@H]3C[C@H]([N+]3(C)CCCCC3)[C@@H]4OC(C)=O)[C@@]2(C)C[C@@H]1[N+]1(C)CCCCC1` [Pancuronium] is lower in cell viability: 107 ± 1.1% for the first, 103.79 ± 0.081% for the second.

First: CCCCC/C=C\C/C=C\C/C=C\C/C=C\CCCC(=O)Nc1ccc(O)cc1
Second: CNCC(O)c1ccc(O)cc1 (centres undefined)
The cell viability of the first is lower: 100.5 ± 0.91% for the first, 107 ± 4.5% for the second.

First: O=C(O)C(Cl)Cl
Second: O=C1Nc2ccc(Cl)cc2C(c2ccccc2Cl)=NC1O (centres undefined) [Lorazepam]
The cell viability of the first is lower: 101 ± 1.6% for the first, 105.6 ± 0.26% for the second.
